Screens from PubChem BioAssay.
In the library only some 2.4% were active in any assay of this set; here they are far more common.
INS promoter inh: inhibitors of insulin promoter-driven GFP, primary screen, imaging, TRM-6 cells (human fetal islet line), eGFP reporter, cell count. 130,000 tested, 0.9% active. reporter expression induced with tamoxifen. AID 1273, 2008. inhibition, % at 2 µM;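 active = inhibition above the mean plus 3 SD, with well images judged a real hit on visual review, cut at about 60% in these data, passing the limit was not always enough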
EP2 mod: EP2 receptor modulators, cAMP readout, primary screen, cell-based, HTRF cAMP, PGE2 stimulation; 260,000 tested, 0.83% active; EP2-expressing cells, cAMP HTRF FRET, PGE2 co-stimulation; Prostaglandin E2 receptor EP2 subtype (Homo sapiens), P43116; AID 940, 2007; induction, % at 25 µM;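 active = compounds whose cAMP rise, as percent of the full-agonist control response, exceeds 60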;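 also: rat C6 glioma line stably carrying human EP2 under a CMV promoter; the protocol text gives 20 µM as final concentration; 100% = response of wells given 1 µM PGE2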
Target sequence (P43116 whole entry, looked up): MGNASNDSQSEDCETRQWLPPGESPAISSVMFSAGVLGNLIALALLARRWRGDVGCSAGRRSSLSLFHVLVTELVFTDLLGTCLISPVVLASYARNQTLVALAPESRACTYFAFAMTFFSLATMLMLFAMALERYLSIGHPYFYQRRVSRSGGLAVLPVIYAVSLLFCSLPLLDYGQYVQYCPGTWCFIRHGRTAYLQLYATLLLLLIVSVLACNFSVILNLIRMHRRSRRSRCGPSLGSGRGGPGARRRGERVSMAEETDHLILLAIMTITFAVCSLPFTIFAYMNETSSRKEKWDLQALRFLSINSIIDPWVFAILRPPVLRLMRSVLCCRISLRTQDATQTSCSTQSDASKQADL
S1P3 antagonist: S1P3 receptor antagonists, primary screen, cell-based | inhibition, % at 4.98 µM | CHO S1P3 NFAT-BLA reporter, FRET fluorescence, antagonist mode | AID 485, 2006 | Sphingosine 1-phosphate receptor 3 (Homo sapiens), Q99500 | 170,000 tested, 0.27% active;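 active = inhibition above the plate cutoff, the mean inhibition of test wells on that plate plus 3 SD, cut at about 28% in these data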;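 also: cells challenged with S1P at its EC80 of 0.8 µM; blue over green emission ratio from cleaved BLA substrate after 4 h stimulation; 0% = S1P-stimulated wells and 100% = unstimulated DMSO-only wells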
Target sequence (Q99500 whole entry, looked up): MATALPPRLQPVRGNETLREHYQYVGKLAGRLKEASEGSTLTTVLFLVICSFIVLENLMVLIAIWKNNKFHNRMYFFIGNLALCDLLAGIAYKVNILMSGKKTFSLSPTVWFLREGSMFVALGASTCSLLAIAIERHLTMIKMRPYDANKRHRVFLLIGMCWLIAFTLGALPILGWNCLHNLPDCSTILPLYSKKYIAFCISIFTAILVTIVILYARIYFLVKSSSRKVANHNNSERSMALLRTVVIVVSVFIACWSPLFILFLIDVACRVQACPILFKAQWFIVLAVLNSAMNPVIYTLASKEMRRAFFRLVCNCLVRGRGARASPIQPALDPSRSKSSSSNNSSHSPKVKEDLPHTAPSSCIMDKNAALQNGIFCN
S1P4 agonist: S1P4 receptor agonists, primary screen, cell-based. activation, % at 4.98 µM. Sphingosine 1-phosphate receptor 4 (Homo sapiens), O95977. 220,000 tested, 0.35% active. S1P4-expressing cell line, agonist reporter assay; in the data active = activation above about 11%;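 also: 0% = DMSO vehicle and 100% = reference agonist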
EP2 antag: human EP2 receptor antagonists, primary screen, TR-FRET cAMP, C6 glioma cells. Prostaglandin E2 receptor EP2 subtype (Homo sapiens), P43116. AID 1422, 2008. C6 glioma cells expressing human EP2; cells stimulated with saturating PGE2. inhibition, % at 25 µM. 260,000 tested, 0.52% active;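 active = percent inhibition above 40 after rounding to a whole number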;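 also: rat C6 glioma host cells with rolipram phosphodiesterase inhibitor present; the protocol text gives 20 µM as final concentration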
S1P4 antagonist: S1P4 receptor antagonists, primary screen, cell-based. Sphingosine 1-phosphate receptor 4 (Homo sapiens), O95977. S1P4-expressing cells, antagonist mode, reporter read-out. inhibition, % at 4.98 µM. 220,000 tested, 0.26% active. AID 1510, 2009; in the data active = inhibition above about 29%;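 also: 0% = wells stimulated with agonist and 100% = vehicle wells without agonist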
S1P4 agonist cf: S1P4 receptor agonists, retest, confirmation, cell-based, high throughput. shares compounds with S1P4 agonist. S1P4 agonist cell-based reporter assay. activation, % at 4.98 µM. 740 tested, 7% active. AID 1523, 2009; in the data active = activation above about 12%;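 also: 0% = vehicle and 100% = full reference agonist response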
S1P1 ag: S1P1 receptor agonists, human, counter-screen for S1P4 agonist project, cell-based | 740 tested, 4% active | S1P1 agonist cell-based assay, activation | activation, % at 4.98 µM | shares compounds with S1P4 agonist | AID 1563, 2009; in the data active = activation above about 21%;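 also: 0% = vehicle wells and 100% = reference agonist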
Active calls of the source: *; · = no result given.

SMILES	INS promoter inh	EP2 mod	S1P3 antagonist	S1P4 agonist	EP2 antag	S1P4 antagonist	S1P4 agonist cf	S1P1 ag
C[C@@H]1CC2C3CCC4=CC(=O)C=C[C@]4(C)[C@@]3(F)[C@@H](O)C[C@]2(C)[C@@]1(O)C(=O)COP(=O)(O)O (stereo partly specified)	·	24.7	·	·	19.2	·	·	·
O=C(N[C@@H](Cc1ccccc1)C(=O)OCc1ccccc1)c1nc[nH]c1C(=O)NCc1ccccc1	·	46.3	-19.8	20.1*	7.9	5.0	31.9*	0.6
CC(=O)C1=C(C)NC(SCC(=O)c2ccc(Cl)cc2Cl)=C(C#N)C1c1ccco1 (stereo unspecified)	7.1	-8.3	23.1	23.6*	22.2	-30.5	25.9*	-8.0
O=C(CCn1c(-c2cccnc2)cc2cccnc21)NC1CCCCC1	·	-6.1	·	·	8.7	·	·	·
CCc1ccc(N(C(=O)c2csnn2)C(C(=O)NC2CCCC2)c2ccc(C)o2)cc1 (stereo unspecified)	·	5.4	·	·	3.1	·	·	·
CCOC(=O)CC1Sc2ccccc2NC1=S (stereo unspecified)	·	-18.4	-18.1	63.4*	8.6	12.5	-0.8	-0.8
COc1ccc(OC)c(S(=O)(=O)NC(N)=NCCc2ccccc2OC)c1	-30.8	-35.7	-21.5	23.1*	12.9	2.3	-1.4	-5.4
O=C(Nc1scc(-c2ccccc2)c1C(=O)O)c1cccs1	·	-139.2	·	·	7.2	·	·	·
CC(C(=O)N1CCC(O)(c2ccccn2)CC1)c1ccccc1 (stereo unspecified)	·	0.5	·	·	7.2	·	·	·
COC(=O)c1ccccc1S(=O)(=O)N(Cc1ccco1)Cc1cc2ccc(OC)cc2[nH]c1=O	·	-21.5	·	·	9.4	·	·	·
NC(=S)N/N=C/c1coc2ccc(F)cc2c1=O	·	-17.4	11.4	36.4*	9.1	-0.7	-0.9	1.3
COc1ccccc1N=c1oc2cc(O)ccc2cc1C(N)=O	·	6.4	-5.5	26.7*	9.4	-56.9	3.5	9.7
CCOC(=O)c1c(NC(=O)CN2CCCc3ccccc32)sc(C(C)=O)c1C	·	2.1	6.5	16.4*	8.4	-3.5	-1.8	4.4
O=C(c1ccco1)N(Cc1ccc([N+](=O)[O-])cc1)c1ccc(Br)cc1	9.7	48.2	·	0.2	5.6	-3.1	·	·
COCCNC(=O)/C(C#N)=c1\s/c(=C\c2ccccc2OC(F)F)c(=O)n1Cc1ccccc1	·	6.8	-1.6	12.4*	2.5	-9.5	-2.4	3.2
COc1ccccc1-c1cc(C(F)(F)F)nc(S(=O)(=O)CCCC(=O)NC(C)C)n1	·	48.3	0.8	0.2	11.0	-5.3	·	·
Cc1ccc(S(=O)(=O)N(C)C)cc1-n1c(SCC(=O)Nc2ccc(F)cc2)nc2ccccc2c1=O	·	10.5	-3.1	11.0*	12.1	-13.1	-2.1	1.1
COc1cc(C(=O)NCc2nnc(SCC(=O)Nc3nccs3)o2)cc(OC)c1OC	-144.4	-5.5	-21.1	12.6*	2.5	-19.6	-2.5	-0.6
CC1CCCCN1C(=O)COc1ccccc1F (stereo unspecified)	0.0	-6.5	1.2	12.7*	2.8	-31.1	-0.4	-0.4
CCOC(=O)c1cnn2c1[nH]c(=O)c1ccccc12	-181.8	5.5	·	254.7*	9.8	0.4	-2.6	11.8
O=c1[nH]n(-c2cccc3cccnc23)c(=O)c2ccccc12	0.0	23.4	-0.1	0.1	7.1	-25.0	·	·
COc1ccc(Cn2ccnc2)cc1[N+](=O)[O-]	37.1	21.0	1.5	12.3*	10.7	-17.2	-2.3	-2.2
O=C(CCSc1ccccc1)NCc1cccnc1	10.0	-20.8	2.4	11.2*	0.8	-8.2	-1.8	1.2
CC(=O)N1CCN(c2ccc([N+](=O)[O-])c(-n3nc(C)cc3C)c2)CC1	33.3	15.2	7.0	-0.4	12.9	-6.3	·	·
CCOc1ccccc1-n1c(SCC(=O)Nc2nccs2)nnc1-c1ccoc1C	·	3.3	-25.4	19.4*	7.8	4.2	-1.8	4.3
SMILES	INS promoter inh	EP2 mod	S1P3 antagonist	S1P4 agonist	EP2 antag	S1P4 antagonist	S1P4 agonist cf	S1P1 ag
O=C(Nc1nnc(C2CCCC2)s1)c1ccc(F)cc1	·	-19.8	·	·	9.3	·	·	·
O=C(CSc1nc(-c2ccc(F)cc2)cc(C(F)(F)F)n1)Nc1cccnc1	·	-37.2	·	·	7.3	·	·	·
CCS(=O)(=O)c1ccc(Sc2nncn2C)c([N+](=O)[O-])c1	53.9	12.2	-16.4	1.4	15.4	6.2	·	·
CC1C2=C(CC(C)(C)CC2=O)NC2=C1C(=O)CC(C)(C)C2	4.8	-10.4	-8.8	17.7*	5.3	-4.5	7.5	7.6
C=CCN(c1ccccc1)S(=O)(=O)c1cccc(C(=O)Nc2nc3ccccc3[nH]2)c1	·	-16.6	-1.2	22.2*	3.5	-28.2	-2.6	-5.8
COc1ccc2cc(CN(Cc3nnnn3CC3CCCO3)C3CCCCC3)c(=O)[nH]c2c1 (stereo unspecified)	·	-5.7	·	·	8.9	·	·	·
Cc1sc2nc(C)n(C3CCN(C(=O)c4cc(C(C)C)[nH]n4)CC3)c(=O)c2c1C	·	-38.6	·	·	6.7	·	·	·
O=C(Oc1cccc2cccnc12)c1cc2ccccc2oc1=O	·	-18.0	·	·	11.7	·	·	·
COc1ccc2nc(C)cc(Nc3ccc(NC(C)=O)cc3)c2c1	·	-53.8	·	·	16.9	·	·	·
CC(C)C(Nc1ncnc2sc3c(c12)CCCC3)C(=O)O (stereo unspecified)	·	-5.2	·	·	10.9	·	·	·
COc1cccc(NC(=S)N(CCc2c(C)[nH]c3ccccc23)Cc2cccs2)c1	23.8	-22.3	21.2	15.8*	·	-7.9	-1.9	-2.5
COCCCNC(=O)c1ccc(Cn2c(=O)c3ccccc3n(Cc3ccccc3C#N)c2=O)cc1	-12.9	22.1	·	58.2*	11.5	-87.8	-2.2	-4.0
CC(=O)N1c2ccc(C(O)CN3CCC(O)(c4ccccc4F)CC3)cc2CC1C (stereo unspecified)	·	-50.5	·	·	1.7	·	·	·
CC(=O)Nc1ccccc1C(=O)C(=O)O	53.6	-5.3	·	13.4*	4.4	-0.2	-2.5	0.1
Cc1cc(C)c2c(=O)[nH]c(SCC(=O)NCCc3ccccc3)nc2n1	-468.8	12.7	·	12.0*	10.3	-27.9	-2.2	-1.8
COc1cccc(N=c2oc3cc(O)ccc3cc2C(=O)NCC2CCCO2)c1 (stereo unspecified)	·	8.2	-12.0	16.9*	12.1	-31.1	2.8	0.6
Cc1ccc(CN2CCN(Cc3ccc(O)cc3)CC2CCO)o1 (stereo unspecified)	·	4.8	-7.5	0.2	2.3	12.7	·	·
CN1[C@@H](C(=O)NCCCn2ccnc2)C[C@@H](c2cccs2)NS1(=O)=O	·	-0.5	·	·	·	·	·	·
